Structures are written as SMILES. This is part of a sample that, as a whole, favours compounds with a hit. Of some 83,000 tested, about 20% had one in any assay.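 Note: values are percent growth. 100 is the growth of untreated cells, values between 100 and 0 indicate rising inhibition; between -100 and 0 indicates cell death.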 A number with no mark means an inactive call. Activity calls are given as the source filed them. How the source made its calls: active means growth percent below 10; inactive means the rest.

In this assay the test system is HL-60(TB) leukemia. In words: NCI-60 one-dose screen, 48 h (100 = growth as untreated, 0 = no growth, -100 = all killed). Conditions: 10 µM unless noted.
As for `O=C(OCc1ccc2c(Br)cc(Br)c(O)c2n1)N1CCN(C(=O)c2cc3ccccc3[nH]2)CC1`, the growth is 53.9%. As to `O=C(Nc1ccc(C(=O)Nc2ccc(C3=NCCCN3)cc2)cc1)Nc1ccc(C2=NCCCN2)cc1`, the growth is 44.2%. The figure for `c1ccc2nc(N/N=C3\CCCCC3C3CCCCC3)ccc2c1` (stereo not given) is -19.7% (active); for `O=C(/C(=C\c1ccc([N+](=O)[O-])cc1)S(=O)Cc1ccc(F)cc1)c1ccc(F)cc1` (stereo not given) it is 5.72% (active). The figure for `C[C@H]1[C@H](C)CC[C@]2(C(=O)NCCNCCN)CC[C@]3(C)C(=CC[C@@H]4[C@@]5(C)CCC(=O)C(C)(C)[C@@H]5CC[C@]43C)[C@H]12` is -58.5% (active); for `CN(C)c1ccc2oc(=O)c3ccccc3c2c1` it is 143%. As for `O=C(Nc1ncc(Cc2ccccc2Cl)s1)c1ccc2c(c1)OCCO2`, the growth was -56.8% (active). The figure for `NNC(=O)NO` is 94.4%.

On to `O=Cc1c[nH]c2ccc(NC(=O)OCc3ccccc3)cc12`, for which the growth was 200%.

Regarding `CC1=CC2c3oc(-c4ccccc4)c(C(=O)c4ccccc4)c3CNC2C=C1` (stereo not given), the growth is 84.3%.

Regarding `C=C1CC2(OC1=O)C(=O)N(CCCCCCCCCCCCN1C(=O)C3(CC(=C)C(=O)O3)c3ccccc31)c1ccccc12` (stereo not given), the growth was 45.5%. The result for `COc1ccc(C(=O)COc2ccc(/C=C3\COc4ccc(OC)cc4C3=O)cc2)cc1` reads 59.4%. Consider `COc1ccc(-c2nc3c(N)c(CO)c(C)nc3o2)cc1`, for which the growth is 98.3%. The figure for `N#Cc1c2ncccc2c2nnc3cc(Cl)c(Cl)cc3n12` is 80.4%; for `COc1cc2nc(C(=O)N3CCCCC3)cc(Nc3ccccc3)c2cc1OC` it is 96.8%.

Take `COC(=O)CCCCCCCCC1(C)C=CC(C(C)O)=CC1` (stereo not given): the growth was 99.4%. The result for `C=C1C(=O)O[C@H]2[C@H]1CC/C(COC(=O)NCc1c[nH]c3ccc(F)cc13)=C\CC[C@@]1(C)O[C@@H]21` reads -32.4% (active); that for `CN(C)c1cnccn1`, 90.3%; that for `CCCCCOc1ccc(C(=O)/C(Br)=C/C(=O)O)cc1`, 69.3%. `O=C1CC[C@@H](C(=O)N[C@H]2CSSC[C@@H](C(=O)NCCc3ccccc3)NC(=O)[C@H](Cc3ccccc3)NC(=O)[C@@H]3CCCN3C(=O)[C@@H]3CCCN3C2=O)N1`: the growth was 76.3%. The result for `O=C(O)c1cc(C(=O)O)cc([N+](=O)[O-])c1` reads 94.5%; that for `CC[n+]1ccc2c(c1)C(=O)c1nccc3c1c-2nc1ccccc13`, -31.8% (active). The result for `O=C(O)c1cc([N+](=O)[O-])ccc1Br` reads 105%; that for `COc1cc(C2=NN(C=O)C(c3cccc(Nc4ccnc5cc(Cl)ccc45)c3)C2)cc(OC)c1OC` (stereo not given), 75.4%; that for `O=C(NCCNC(c1ccccc1)C(NCCNC(=O)c1ccccc1)c1ccccc1)c1ccccc1` (stereo not given), 68.3%.

Turning to `Cc1cc(C)nc(NS(=O)(=O)c2ccc(Nc3nc4nc(SCc5ccccc5)nc(-c5ccc(O)cc5)c4c(=O)[nH]3)cc2)n1`, the growth was 86.3%.

`COc1cc(C(=O)N2CCN(c3cc4c(cc3F)c(=O)c(C(=O)NO)cn4C3CC3)CC2)cc(OC)c1OC`: the growth is 101%. The figure for `O=C(Nc1ncc(Cc2cccc(C(F)(F)F)c2)s1)C1COc2ccccc2O1` (stereo not given) is 98.5%; for `CNCCOc1nc2c3cnccc3cc(-c3cc(OC)c(OC)c(OC)c3)c2c2ccncc12` it is -25.8% (active). The figure for `O=C(Nc1ccc(-c2ccc3c(c2)NC(=O)/C3=C\c2ccc[nH]2)cc1)NC1CC1` is 98.3%; for `CCn1c(=O)c(C(=O)NCCCO)c(O)c2ccccc21` it is 90.5%; for `CN(C)c1cccc2c(S(=O)(=O)N[C@H]3CC[C@H]4[C@@H]5CCc6cc(O)ccc6[C@H]5CC[C@]34C)cccc12` it is -26.7% (active). The figure for `CC/C=C\C[C@H](F)C/C=C1/C(=O)C=C[C@@H]1C/C=C\CCCC(=O)O` is -16.1% (active). With `COc1cccc(N2CCN(CC(=O)N3CCN(c4nnc(-c5ccc(Cl)cc5)c(-c5ccc(Cl)cc5)n4)CC3)CC2)c1`, the growth was 20.6%. On to `c1ccc(-c2nc(Nc3ccc(-c4nc5ccccc5[nH]4)cc3)nc(N3CCOCC3)n2)cc1`, for which the growth was -32.7% (active).

As to `O=C(C[n+]1ccccc1Cl)c1ccc2c(c1)CCCC2`, the growth was 79.2%. As to `COc1ccc(Nc2c3ccccc3nc3ccccc23)cc1`, the growth is 12.8%. Take `COc1ccc(/C(=C\c2ccc3c(c2)OCO3)C(=O)Nc2nc3ccccc3s2)cc1`: the growth was 101%. On to `Cc1ccc(Cc2cnc(NC(=O)c3cc(C)oc3C)s2)cc1`, for which the growth is 79.1%.

Take `Cc1ccc(S(=O)(=O)N2CCCN(c3nc(-c4ccccc4)nc4nc(-c5ccccc5)oc34)CC2)cc1`: the growth was 110%.

The values above are taken from PubChem BioAssay (NCI).
